Screens: PubChem BioAssay, National Center for Advancing Translational Sciences (NCATS)
Vif-APOBEC3G blk: qHTS for Inhibitors of Vif-A3G Interactions: qHTS | 0.076% of 410,000 active | Potency, µM (doses to about 46.1 µM), inactives show at the highest dose activity, negative = active, hits mostly inhibitors | DNA dC->dU-editing enzyme APOBEC-3G (Homo sapiens), Q9HC16 | HeLa A3G-eYFP + Vif (tagged APOBEC3G with the HIV-1 protein that degrades it), YFP fluorescence, overnight | AID 602310, 2012; also: potency is read from the fitted curve at half-maximal effect; % is scaled to controls: 0 for no effect and ±100 for the full control effect; nearly all actives have a fitted effect of over 60% in size
Target sequence (Q9HC16 whole entry, looked up): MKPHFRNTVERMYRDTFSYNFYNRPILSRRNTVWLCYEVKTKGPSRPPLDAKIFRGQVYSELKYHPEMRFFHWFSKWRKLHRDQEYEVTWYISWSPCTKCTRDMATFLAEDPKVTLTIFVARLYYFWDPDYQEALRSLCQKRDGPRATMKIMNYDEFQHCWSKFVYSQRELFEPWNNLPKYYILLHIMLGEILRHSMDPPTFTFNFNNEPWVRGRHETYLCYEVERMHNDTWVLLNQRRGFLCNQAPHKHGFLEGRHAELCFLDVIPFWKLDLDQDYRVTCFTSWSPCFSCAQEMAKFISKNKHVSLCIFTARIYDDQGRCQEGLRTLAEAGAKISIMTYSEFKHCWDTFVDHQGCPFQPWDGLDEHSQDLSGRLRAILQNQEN
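Read-out is eYFP fluorescence (Ex 488/Em 500-530) from Vif-expressing HeLa A3G-eYFP cells; more signal means A3G escaped Vif-mediated degradation. Cells plated overnight, compound pinned in, incubated overnight at 37 deg C.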
MCF10A rerep: A quantitative high throughput screen for small molecules that induce DNA re-replication in MCF 10a normal breast cells; MCF 10A DNA re-replication, Hoechst nuclear intensity, 48 h; 2.9% of 350,000 active; Potency, µM (series often up to 46.1 µM), inactives show top-dose activity, positive = re-replication, hits mostly activators; also: potency is read from the fitted curve at half-maximal effect; % of control where 0% means no effect; nearly all actives have a fitted effect of over 50% in size
Giardia killer: Small Molecules that selectively kill Giardia lamblia: qHTS; Giardia lamblia trophozoite viability; activity change, % at 7.66 µM, hits read low; 0.15% of 340,000 active; AID 540267, 2011; in the data active = activity change below about -80%; inconclusive = between about -30% and that limit;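 also: parasites exposed to compound for two days anaerobically before the ATP read; % is scaled to controls: 0 for no effect and ±100 for the full control effect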
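Trophozoite viability was measured as ATP-dependent luminescence, read 15-30 min after reagent addition. Before that, parasites at 100 cells/well were exposed to compounds for 48 h, anaerobically, at 37 deg C.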
Vif-A3F inh: qHTS for Inhibitors of Vif-A3F Interactions: qHTS; HeLa A3F-eYFP + Vif (tagged APOBEC3F with the HIV-1 protein that degrades it), YFP fluorescence increase; Potency, µM (titrated, usually from 46.1 µM), for the others: at the top dose activity, negative = active; 0.2% of 390,000 active; also: potency is read from the fitted curve at half-maximal effect; % of control where 0% means no effect; nearly all actives have a fitted effect of over 65% in size
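HeLa cells stably expressing Vif plus C-terminally eYFP-tagged A3F were seeded, incubated overnight at 37 deg C, dosed with compound, incubated overnight again at 37 deg C. Yellow fluorescence (Ex 488/Em 500-530) reported blocked Vif-mediated A3F-eYFP degradation.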
IL-1B inflam inh: qHTS for Inhibitors of Inflammasome Signaling: IL-1-beta AlphaLISA Primary Screen; THP-1 LPS/ATP IL-1B secretion, AlphaLISA, 16 h; stronger effect = lower value; activity change, % at 57.5 µM; 4.7% of 360,000 active; in the data active = activity change below about -50%; inconclusive = mostly about -30% to -49%; also: % is scaled to controls: 0 for no effect and ±100 for the full control effect
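THP-1 cells pretreated 1 hr with compounds (up to 57.5 uM final), then stimulated with LPS (250 ng/mL final) plus ATP (1.25 mM final); secreted IL-1B measured by AlphaLISA after 16 hr, decreased signal indicating inhibition.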
SW480 rereplic: A quantitative high throughput screen for small molecules that induce DNA re-replication in SW480 colon adenocarcinoma cells | Potency, µM (highest dose often 46.1 µM), for the others: top-dose re-replication activation, hits mostly activators | 1.8% of 340,000 active | SW480 DNA re-replication, Hoechst DNA content imaging, 48 h; also: potency is read from the fitted curve at half-maximal effect; % of control where 0% means no effect; nearly all actives have a fitted effect of over 55% in size
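Compounds, transferred as 23 nL by pin tool, were incubated with cells for 48 hr; DNA content per nucleus was then quantified by Hoechst staining and fluorescence plate imaging.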
* hit, by the source's call; ? = inconclusive; . = not tested or not shown; [ ] = dose if it differs, or a comment. In the library only some 6.9% were active in any assay of this set; here they are far more common. Unless noted, calls follow the shape of the dose curve; as a rule, active = well fitted curve in the direction sought with a large enough effect; inconclusive = small, poorly fitted or top-dose-only effect, or another doubt; inactive = no such curve, though single readings can be large; an effect the other way counts as inactive or inconclusive.

SMILES	Vif-APOBEC3G blk	MCF10A rerep	Giardia killer	Vif-A3F inh	IL-1B inflam inh	SW480 rereplic
Cc1ccnc(Nc2nc(-c3ccc(O)cc3)cs2)c1	-6%	3%	-8	-2%	-21	-1%
CCCCCCCCNc1ncnc2ccccc12	-1%	19%	5	-12%	-61*	?
CN1CCN(c2ccc(NC(=O)c3ccc(Br)o3)cc2)CC1	0%	19%	17	-4%	-22	13%
COc1ccc(C2CC(=O)c3c(C)nc(N4CCN(C=O)CC4)nc3C2)c(OC)c1 (centres undefined)	?	.	.	-5%	.	.
O=C(NCCc1cnc[nH]1)c1ccc(-c2ccccc2)cc1	-4%	?	6	-8%	-54*	-22%
CCN(CC(=O)NCc1cccs1)C(=O)c1ccc([N+](=O)[O-])o1	-7%	16%	-91*	-20%	-2	21%
CCCCC1OC23CCCCC2C(C#N)(C(=N)O3)C1(C#N)C#N (centres undefined)	-6%	-13%	-2	-5%	-10	-2%
NC(N)=N/N=C/c1ccc(OCc2ccccc2)c(OCc2ccccc2)c1	-8%	12µM*	-4	5%	-96*	21%
NC1=NC2=C(CCCC2)C2(CCCCC2)S1	-1%	?	6	0%	-65*	?
COc1cc2ccccc2cc1C(=O)N(CCN(C)C)c1nc2ccc(C)cc2s1	-15%	?	33	-1%	-21	?
COc1ccc(NC(=O)CSc2nc3ccc(OC)cc3[nH]2)cc1	-4%	-3%	-1	2%	0	-7%
COc1ccc(-n2cc(-c3ccccc3)c3c(N4CC(C)OC(C)C4)ncnc32)cc1 (centres undefined)	-4%	23µM*	13	-13%	-10	15%
CC(C)c1ccc(/C=N/NC(=O)c2cc(-c3cccc([N+](=O)[O-])c3)n[nH]2)cc1	-11%	18µM*	11	?	14	-7%
CC(=O)c1ccc2c(c1)C1C=CCC1C(c1ccc(S(=O)(=O)N3CCOCC3)cc1)N2 (centres undefined)	-10%	10%	23	6%	17	.
C=CC(=O)N1C/C(=C/c2ccccc2)C(=O)/C(=C\c2ccccc2)C1	?	19%	26	?	-103*	?
Cc1cn2c(=O)cc(COC(=O)c3ccc(NC(=O)COc4ccc(C)c(C)c4)cc3)nc2s1	-2%	.	.	1%	.	.
C/C(=N\NC(=O)c1nnn(-c2nonc2N)c1CN1CCCCC1)c1ccccc1O	-5%	13%	-3	9%	95	15µM*
CC(C)Cc1ccc(C(C)C(=O)Nc2ccccc2O)cc1 (centres undefined)	-6%	12%	-16	-7%	-95*	-71%
COc1ccc2c(/C=C/c3cc[n+](C)cc3)c[nH]c2c1	?	-14%	-16	13µM*	26	-1%
COc1ccc(N(C)C(=O)c2cc3c(Cl)nc4ccccc4c3s2)cc1	0%	1%	-4	5%	-68*	3%
CCN1CCc2c(sc(NC(=O)c3ccc(S(=O)(=O)N(C)c4ccccc4)cc3)c2C(=O)NC)C1	?	16µM*	-14	11µM*	0	?
Cc1cc(C(=O)N/N=C/c2cc(Br)cc(Br)c2OC(=O)c2cccc(F)c2)n[nH]1	-1%	15µM*	5	-13%	78	0.92µM*
Clc1ccc(SCCCCn2ccnc2)cc1	-2%	10µM*	-6	0%	-2	4%
COc1ccc(C2c3c(n(C)c4ccccc34)C(=O)N2CC(=O)Nc2cccc(Cl)c2C)cc1 (centres undefined)	1%	.	.	-9%	.	.
COc1ccc(CNC(=O)CN(C)c2nn3c(=O)cc(C)nc3s2)cc1	2%	.	.	10%	.	.
SMILES	Vif-APOBEC3G blk	MCF10A rerep	Giardia killer	Vif-A3F inh	IL-1B inflam inh	SW480 rereplic
Cc1ccccc1OCC(=O)Nc1cc(S(=O)(=O)N2CCCCC2)ccc1N1CCN(C)CC1	0%	-4%	-2	3%	-82*	?
COc1cccc(Nc2nc3cc(Cl)c(Cl)cc3nc2-n2nc(C)cc2C)c1	0%	.	.	4%	.	.
COc1ccccc1CNC(=O)COC(=O)C1CCN(c2ccc(C(F)(F)F)cn2)CC1	2%	8%	3	0%	16	4.6µM*
Cc1cnc2c(C)cccc2c1/C=C/c1ccc(N(C)C)cc1	-16%	.	.	.	.	.
Cc1ccc(CNC(=S)NC2CCC(C(C)(C)C)CC2)cc1 (centres undefined)	2%	?	0	-23%	25	-5%
COc1ccc(CN2C[C@H]3CCCN3c3cc(Br)ccc3S2(=O)=O)cc1	-9%	1.2µM*	-27	1%	90	1.6µM*
COc1c(OC(C)=O)ccc(/C=C/c2ccc3ccccc3n2)c1[N+](=O)[O-]	0%	?	4	-7%	-5	0%
CN1C(=O)Cc2cc(S(=O)(=O)CCC(=O)N3CCN(c4cccc(Cl)c4)CC3)ccc21	2%	.	.	3%	.	.
COc1ccc(OCCC(=O)OCC(=O)Nc2cccc(S(=O)(=O)N3CCCCC3)c2)cc1	-5%	?	12	2%	-96*	?
Cc1cc2nc3c(=O)n(C)c(=O)n(C)c3nc2cc1N=CN(C)C	-3%	.	.	?	.	.
CCc1nnc(NC(=O)CSc2nc3c(cc2C#N)CCC3)s1	0%	12%	?	5%	-14	?
CCOc1ccc(C(=O)NCCc2cnc[nH]2)cc1	-3%	2%	26	-16%	32	3%
CC1CCCCN1S(=O)(=O)c1ccc(NC(=O)c2cccs2)cc1 (centres undefined)	1%	21µM*	-1	-5%	?	21%
CCc1ccccc1N(C(=O)c1cccs1)C1C=CS(=O)(=O)C1 (centres undefined)	-3%	2.6µM*	7	-12%	-7	?
Cc1ccc(OC(C)C(=O)Nc2ccc(Cl)cn2)c([N+](=O)[O-])n1 (centres undefined)	-1%	4%	-27	7%	0	-5%
Cc1nc([N+](=O)[O-])c(Br)n1CC(=O)c1cccc([N+](=O)[O-])c1	?	21µM*	-15	10%	-98*	?
CCN(CC(=O)NCc1ccc(Cl)cc1)C(=O)CSc1cc(C)ccc1C	-1%	?	45	6%	-58*	0%
CCOc1ccc(C(C)=O)cc1COc1ccc(-n2cnnn2)cc1	0%	3%	8	0%	-57*	-5%
CC(C)(C)C(=O)NCCN1C(=O)S/C(=C\c2ccc([N+](=O)[O-])cc2)C1=O	-1%	?	-4	6%	-73*	-33%
Cc1ccc(Nc2c(-c3ccc(N4CCOCC4)cc3)nc3c(C)cccn23)cc1	1%	.	.	-1%	.	.
